A selection: hits, their analogues and other compounds. The true share with any hit is near 1.8%.
GLP1R cytotox: qHTS of GLP-1 Receptor Inverse Agonists: Cytotox Screen | HEK293 cAMP-luciferase reporter cells, luminescence, 24 h | Potency, µM (series often up to 38.3 µM), for the others: at the highest dose activity change, negative = inhibition, hits mostly inhibitors | 410,000 tested, 0.13% active | AID 624418, 2012;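 note: loss of luciferase light is scored as toxicity; % is set by controls: 0 for no effect and ±100 for the full control effect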
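Seeding density was 200 cells/uL; after overnight-length (12 h) culture, 23 nL compounds went on for 24 h at 37 °C. Readout used a luciferase detection reagent, luminescence taken after 12 min at room temperature.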
GLP1R ag: qHTS of GLP-1 Receptor Agonists. Glucagon-like peptide 1 receptor (Homo sapiens), P43220. HEK293 GLP-1R CRE-luciferase, luminescence, 4-6 h; cells express a hypersensitive GLP-1R form. Potency, µM (highest dose often 45.6 µM), for inactives: at the highest dose activation, hits mostly activators. 380,000 tested, 0.007% active; note: % of control where 0% means no effect
Tb PFK inh: qHTS Assay to Find Inhibitors of T. brucei phosphofructokinase; 330,000 tested, 0.17% active; ATP-dependent 6-phosphofructokinase (Trypanosoma brucei brucei), O15648; AID 485367, 2010; Potency, µM (doses to about 57.5 µM), for inactives: at the top dose activity, negative = inhibition, actives largely listed as inhibitors; T. brucei PFK, ADP-Glo luminescence;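 note: 0% = uninhibited 1x PFK enzyme wells and -100% = no-enzyme wells; nearly all actives have a fitted effect of over 60% in size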
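ADP-Glo luminescence quantified ADP after 45 min at room temperature, with 1.25 nM T. brucei PFK, 0.1 mM ATP and 0.5 mM fructose-6-phosphate in pH 8.0 TEA buffer. qHTS titrations up to 57 µM; curves classified by quality.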
GLP1R inv ag: qHTS of GLP-1 Receptor Inverse Agonists (Inhibition Mode); 410,000 tested, 1.6% active; HEK293 GLP-1R CRE-luciferase, luminescence, 24 h; GLP-1R form is constitutively active; Glucagon-like peptide 1 receptor (Homo sapiens), P43220; Potency, µM (series often up to 38.3 µM), without a hit: at the top dose activity change, negative = inhibition, most hits filed as inhibitors; note: % is set by controls: 0 for no effect and ±100 for the full control effect; nearly all actives have a fitted effect of over 55% in size
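Using stably transfected HEK293 (constitutively active GLP-1R, cAMP-luciferase reporter), compounds were incubated 24 hr and luciferase measured by luminescence.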
PGK inhibitor: qHTS Assay to Find Inhibitors of Phosphoglycerate Kinase; 380,000 tested, 0.043% active; PGK/GAPDH coupled, Kinase-Glo luminescence, 60 min; Potency, µM (series often up to 57.5 µM), without a hit: top-dose activity change, negative = inhibition, usual class: inhibitors; AID 602233, 2012; Phosphoglycerate kinase, glycosomal (Trypanosoma brucei brucei), P07378; note: % is set by controls: 0 for no effect and ±100 for the full control effect; nearly all actives have a fitted effect of over 60% in size
Target sequence (P07378 whole entry, looked up): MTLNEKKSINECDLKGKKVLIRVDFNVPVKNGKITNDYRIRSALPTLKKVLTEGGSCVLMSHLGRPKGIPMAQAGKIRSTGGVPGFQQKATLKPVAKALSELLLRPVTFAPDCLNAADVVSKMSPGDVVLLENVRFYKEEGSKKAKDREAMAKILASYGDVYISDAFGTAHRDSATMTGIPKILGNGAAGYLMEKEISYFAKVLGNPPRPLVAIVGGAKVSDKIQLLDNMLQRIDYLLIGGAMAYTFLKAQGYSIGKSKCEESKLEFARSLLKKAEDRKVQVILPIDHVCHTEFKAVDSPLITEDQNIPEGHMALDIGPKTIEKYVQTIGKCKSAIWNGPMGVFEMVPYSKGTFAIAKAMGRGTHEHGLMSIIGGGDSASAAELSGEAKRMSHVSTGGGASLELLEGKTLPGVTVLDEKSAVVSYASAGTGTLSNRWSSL
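Luminescent ATP detection (Kinase-Glo Plus) follows a 60-minute room-temperature incubation, with wells lacking PGK as controls. Buffer: 100 mM TEA (pH 7.6), 5 mM MgCl2, 0.01% Tween-20. Coupling enzyme GAPDH (100 nM final) supplies unstable 1,3-BPG in-well.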
Pin1 inhibitor: qHTS Assay to Find Inhibitors of Pin1. Peptidyl-prolyl cis-trans isomerase NIMA-interacting 1 (Homo sapiens), Q13526. Pin1 FP peptide displacement, HiFluor488, 10 min. Potency, µM (doses to about 115 µM), inactives show at the highest dose activity, negative = inhibition, actives largely listed as inhibitors. 390,000 tested, 0.009% active. AID 504891, 2011; active = well fitted inhibition curve with a large enough effect in the polarisation, with a control signal flat, not every such curve was filed as active; inconclusive = small, poorly fitted or top-dose-only effect, or effect the other way, or a change in a side signal; inactive = no such curve, though single readings can be large or run the other way; the % refers to the polarisation; note: % is set by controls: 0 for no effect and ±100 for the full control effect
Target sequence (Q13526 whole entry, looked up): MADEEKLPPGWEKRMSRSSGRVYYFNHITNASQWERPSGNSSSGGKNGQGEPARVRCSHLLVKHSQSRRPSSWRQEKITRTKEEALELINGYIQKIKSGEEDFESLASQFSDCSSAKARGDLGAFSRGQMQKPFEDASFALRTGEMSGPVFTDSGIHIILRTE
The depositor's hits bear a star; i = inactive; ? = inconclusive; . = no result given. Unless noted, calls come from the whole dose curve; as a rule, active = well fitted curve in the direction sought with a large enough effect; inconclusive = small, poorly fitted or top-dose-only effect, or another doubt; inactive = no such curve, though single readings can be large; an effect the other way counts as inactive or inconclusive. Potency is the fitted concentration of half-maximal effect.

SMILES	GLP1R cytotox	GLP1R ag	Tb PFK inh	GLP1R inv ag	PGK inhibitor	Pin1 inhibitor
Cc1cccc(-n2c(CCc3ccccc3)nnc2SCC(=O)c2ccccc2)c1	?	-2%	-6%	5µM*	i	26%
CCN(c1ccc(NS(=O)(=O)c2cc(Cl)ccc2Cl)cc1)C(C)C	10%	-1%	0%	11µM*	-5%	?
COc1ccc(C(NC(C)=O)c2ccc3cccnc3c2O)c(OC)c1 (stereo not given)	?	0%	0%	3.5µM*	-1%	2%
CCOc1ccc(OCC)c(NC(=O)c2cnn(-c3ccc(F)cc3)c2C2CCN(C(=O)OC(C)(C)C)CC2)c1	20%	.	.	3%	11%	14%
CCCCNC(=S)Nc1ccc([N+](=O)[O-])cc1	?	-17%	-15%	?	-3%	-2%
COc1ccc2ccccc2c1CNCc1ccc(C)cc1	-25%	21%	-2%	10µM*	-1%	23%
CCCC(NCC(O)COc1ccc(-c2ccccc2)cc1)c1ccccc1 (stereo not given)	?	-6%	-6%	13µM*	-3%	-3%
COc1ccc(-c2nc3ccccc3o2)cc1NC(=O)C(C)(C)Oc1ccc(Br)cc1	-13%	14%	.	5%	-5%	1%
O=C(Nc1ccncc1)Nc1cccc(C(F)(F)F)c1	-16%	-3%	-8%	10µM*	-2%	0%
O=S(=O)(Nc1ccc2oc3c(c2c1)CCCC3)c1cc(Cl)ccc1Cl	2%	.	.	11µM*	7%	38%
Cc1cc2c(s1)c1cnn(Cc3cccc(Br)c3)c(=O)c1n2C	.	.	.	.	.	3%
CCn1c(SCc2ccccc2)nnc1-c1nonc1NC(C)=O	1%	.	.	-6%	-4%	1%
Cc1ccc(-c2[nH]ncc2/C=C(\C#N)C(=O)NC2CCCCC2)cc1	-15%	2%	-2%	7.9µM*	4%	11%
CCN(CC)c1ccc(N=Nc2nn(C)c(C)c2[N+](=O)[O-])cc1	4.5µM*	18%	-1%	6%	-20%	44%
COc1ccc2nc3c(cc2c1)c(NC(=O)c1cccs1)nn3CC(C)C	156%	-22%	1%	8.9µM*	5%	13%
O=C(COc1ccc(C(=O)c2ccccc2)cc1)NC1CCCCC1	20%	-10%	-1%	3%	-9%	-6%
Cc1c2cnn(-c3ccccc3)c(=O)c2c(C)n1C(C)C(=O)Nc1ccccc1C(F)(F)F (stereo not given)	-13%	.	.	-21%	-2%	1%
Cc1ncoc1C(=O)N1CCc2c([nH]c3ccccc23)C1C1CCCCC1 (stereo not given)	67%	-10%	2%	10µM*	2%	-15%
Cc1ccc(N2C(=O)c3ccccc3C2=O)c(C)c1	.	.	.	.	.	1%
O=C1CC(=O)OC(c2ccc([N+](=O)[O-])cc2)O1	5µM*	-14%	.	?	5%	.
COc1ccc(N2C(=O)c3ccccc3NC2c2ccc(OC)c(CSc3ccccn3)c2)cc1 (stereo not given)	1%	11%	0%	0%	-7%	0%
CCn1ncc(Br)c1C(=O)Nc1cccc(F)c1	5%	-3%	-2%	5%	-1%	-14%
COc1cccc(-n2c(SCC(=O)N3CCc4ccccc43)nc3c([nH]c4ccccc43)c2=O)c1	-7%	-1%	.	-15%	-8%	1%
N#CN1CCC(NC(=O)c2cccc(C(F)(F)F)c2)CC1	.	.	.	.	.	-19%
Cc1cccc(Sc2c(C=O)c3ccccc3n2C)c1	-27%	0%	0%	2.8µM*	-5%	-4%
SMILES	GLP1R cytotox	GLP1R ag	Tb PFK inh	GLP1R inv ag	PGK inhibitor	Pin1 inhibitor
COc1ccc(N2CCN(c3ncnc4scc(-c5ccc(C)cc5)c34)CC2)cc1	3%	10%	-1%	2µM*	-1%	4%
CCn1nc(NS(=O)(=O)c2ccc(F)cc2)c2cc3cccc(C)c3nc21	-4%	-6%	2%	10µM*	-1%	5%
CCOc1ccc(CN2CCC(C(=O)Nc3cccc(-c4ccn[nH]4)c3)CC2)cc1Cl	?	-1%	8%	10µM*	3%	-5%
COc1cccc(C(=O)COC(=O)c2cc(-c3cccs3)nc3ccccc23)c1	-3%	.	.	-27%	i	?
CCCCn1c(-c2cccs2)nc2nc3ccccc3nc21	53%	14%	-1%	1%	2%	-3%
O=C(Nc1ccc(Cl)c(Cl)c1)Nc1nccs1	4%	-5%	-28%	3.2µM*	-1%	-5%
COc1ccc(C2N=C(Nc3nc4ccccc4o3)NC3=C2C(=O)CC(C)(C)C3)cc1 (stereo not given)	.	.	.	.	.	2%
O=C(Nc1cccc(C(=O)OCc2cc(=O)n3c4c(sc3n2)CCCC4)c1)c1cccc(F)c1	-21%	.	.	-17%	-5%	6%
Cc1ccc(Cn2ccn(Cc3ccc(C)cc3)c(=O)c2=O)cc1	-1%	.	.	6%	.	0%
Cc1nc2ccc(NC(=O)c3ccc(Cl)c(S(=O)(=O)N(C)c4ccccc4)c3)cc2s1	-1%	7%	-1%	1.8µM*	6%	?
Cc1ccc(S(=O)(=O)Nc2ccc3c(c2)c(C(=O)OC(C)C)c(C)n3S(=O)(=O)c2ccc(C)cc2)cc1	-4%	.	.	?	-2%	16%
CC(C)(C)C(c1nc2ccccc2[nH]1)n1c(-c2ccsc2)nc2ccccc21 (stereo not given)	?	.	.	10µM*	.	.
CC(C)(CN1CCCC1)NS(=O)(=O)c1ccc(Cl)cc1	9%	7%	4%	7%	4%	0%
